Gal4-VP16 FLuc = counter-screen for ROR gamma inhibitors: Gal4-VP16 reporter; Drosophila S2 Gal4-VP16 UAS-luciferase, luminescence, 20 h; Potency, µM (doses to about 53.6 µM), without a hit: top-dose activity, negative = inhibition, usual class: inhibitors; hit rate 3.5% among 310,000;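 note: Gal4-VP16 expression switched on by copper sulfate through the metallothionein promoter; potency is the fitted concentration of half-maximal effect; % is set by controls: 0 for no effect and ±100 for the full control effect; nearly all actives have a fitted effect of over 50% in size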
RORgamma inh = inhibitors of mouse ROR gamma transcriptional activity; Potency, µM (series often up to 53.6 µM), for inactives: top-dose activity change, negative = inhibition, actives largely listed as inhibitors; P51450; hit rate 5.4% among 310,000; Drosophila S2 Gal4-RORgamma UAS-luciferase reporter, 20 h; AID 2551; note: potency is the fitted concentration of half-maximal effect; % is set by controls: 0 for no effect and ±100 for the full control effect; nearly all actives have a fitted effect of over 60% in size
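Luminescence from a UAS-regulated Photinus luciferase reporter in stably transfected Drosophila Schneider cells is measured; decreased signal marks ROR gamma inhibition. Fusion expression is induced by 700 uM copper sulfate for 20 hr.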
ERG-DNA inh = blocks human ERG Ets domain binding to DNA | P11308 | fluorescence polarization, His-ERG Ets domain / labelled DNA | Potency, µM (series often up to 76.9 µM), inactives show at the highest dose FP activity, negative = inhibition, actives largely listed as inhibitors | hit rate 0.028% among 370,000 | AID 624246; active = well fitted inhibition curve with a large enough effect in the polarisation, with a control signal flat; inconclusive = small, poorly fitted or top-dose-only effect, or effect the other way, or a change in a side signal; inactive = no such curve, though single readings can be large or run the other way; the % refers to the polarisation;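 note: polarization taken with two DNA probes labelled with fluorescein and Texas red; potency is the fitted concentration of half-maximal effect; % of control where 0% means no effect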
Target sequence (P11308 whole entry, looked up, the tested form may be a part): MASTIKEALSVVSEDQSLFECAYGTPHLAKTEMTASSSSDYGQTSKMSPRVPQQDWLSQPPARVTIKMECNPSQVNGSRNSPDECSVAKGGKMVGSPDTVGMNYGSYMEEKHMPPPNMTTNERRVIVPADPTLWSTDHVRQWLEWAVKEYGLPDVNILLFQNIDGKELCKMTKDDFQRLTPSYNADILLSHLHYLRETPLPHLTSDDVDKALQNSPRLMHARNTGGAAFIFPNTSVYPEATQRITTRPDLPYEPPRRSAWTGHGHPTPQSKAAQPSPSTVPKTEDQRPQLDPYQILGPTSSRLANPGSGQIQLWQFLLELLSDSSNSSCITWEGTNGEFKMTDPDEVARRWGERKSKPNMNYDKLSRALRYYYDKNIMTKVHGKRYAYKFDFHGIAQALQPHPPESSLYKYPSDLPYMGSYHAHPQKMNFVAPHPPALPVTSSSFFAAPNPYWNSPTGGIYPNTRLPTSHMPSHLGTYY
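His-tagged ERG Ets domain (1 uM in the protein solution; 300mM KCl, 50mM Tris-HCl, 1mM EDTA, 1mM DTT, pH 7.5) received compound, then a probe mix of 5 nM fluorescein-DNA and 100nM Texas-615-DNA. Fluorescence polarization was read for both dyes.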
Integrin act MD = activates integrin-mediated alleviation for muscular dystrophy; alpha7betagal myoblasts, beta-gal FDG fluorescence, 48 h; Potency, µM (top dose mostly 38.3 µM), for inactives: at the highest dose activation, hits mostly activators; hit rate 0.064% among 350,000; AID 624291;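 note: potency is the fitted concentration of half-maximal effect; 100% = response of the positive control SU9516; nearly all actives have a fitted effect of over 60% in size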
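alpha7betagal+/- myoblasts (passage 13, 250/well) treated 48 h at 37C with compounds at 1:260 dilution of DMSO stock. Lysed, then beta-galactosidase activity read as FDG fluorescence (ex 480/em 540) after 30 min, with pre-read for autofluorescence.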
Giardia killer = Giardia lamblia killing. activity change, % at 7.66 µM, hits read low. hit rate 0.15% among 340,000. Giardia lamblia trophozoite viability. AID 540267; in the data active = activity change below about -80%; inconclusive = between about -30% and that limit;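 note: parasites exposed to compound for two days anaerobically before the ATP read; % is set by controls: 0 for no effect and ±100 for the full control effect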
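Luminescent ATP signal served as the viability read-out, measured 15-30 min after adding ATP detection reagent to trophozoites that had been incubated with compounds for 48 hrs at 37 deg C anaerobically at 100 cells/well.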
* = called active by the depositor; [ ] = dose if it differs, or a comment. Only a selection was taken, and hits are over-represented in it overall. Unless noted, calls come from the whole dose curve; as a rule, active = well fitted curve in the direction sought with a large enough effect; inconclusive = small, poorly fitted or top-dose-only effect, or another doubt; inactive = no such curve, though single readings can be large; an effect the other way counts as inactive or inconclusive.

OC[C@H]1O[C@@H](n2cnc3cncnc32)[C@H](O)[C@@H]1O was read as Gal4-VP16 FLuc 3.2µM* and RORgamma inh 7.1µM*.
Cc1ccnc(SCC(=O)Nc2sc3c(c2C#N)CCCC3)n1 was read as Gal4-VP16 FLuc 7.1µM*, RORgamma inh inconclusive, ERG-DNA inh -9%, Integrin act MD -15% and Giardia killer -10.
For Cc1nonc1OCCNCc1c(C(=O)N2CCCCCCC2)nc2ccc(Cl)cn12 the results were Gal4-VP16 FLuc -13%, RORgamma inh 46%, ERG-DNA inh 13%, Integrin act MD -15% and Giardia killer -4.
Screening CCCCn1c(SCC(N)=O)nc2ccc(N3CCOCC3)cc2c1=O returned Gal4-VP16 FLuc 10µM*, RORgamma inh 1.6µM*, ERG-DNA inh -3%, Integrin act MD -25% and Giardia killer 5.
For Cc1ccc(NC(=O)c2cc3nc(C)cc(C)n3n2)cc1 the results were Gal4-VP16 FLuc 10µM*, RORgamma inh 6.3µM*, ERG-DNA inh -2%, Integrin act MD -3%[7.66 µM] and Giardia killer -15.
O=C(NCc1ccccc1)c1ccc2c(c1)N(Cc1ccccc1F)C(=O)c1ccccc1S2=O (stereo not drawn) was read as ERG-DNA inh 2%.
For CNS(=O)(=O)c1cn(CC(=O)Nc2ccc(OC)cc2OC)cc1S(=O)(=O)NC the results were ERG-DNA inh 7%.
For COc1cc(OC)c(OC)cc1/C=N/NC(=S)NCCN1CCOCC1 the results were Gal4-VP16 FLuc 7.1µM*, RORgamma inh 4µM*, ERG-DNA inh 22%, Integrin act MD -5% and Giardia killer -8.
Screening CCCCCCC#CC1C=CC(Oc2ccc(C=O)cc2)C(CO)O1 (stereo not drawn) returned Gal4-VP16 FLuc -2%[10 µM] and RORgamma inh 14%[10 µM].
S=c1nc[nH]c2c1[nH]c1ccc(Cl)cc12 was read as Gal4-VP16 FLuc -10%, RORgamma inh -39%, ERG-DNA inh 0%, Integrin act MD 15% and Giardia killer -18.
`COc1cccc(OCc2cc(/C=N/Nc3ccc(C(=O)O)cc3)ccc2OC)c1` gave Gal4-VP16 FLuc 7.9µM*, RORgamma inh 0.28µM*, ERG-DNA inh -11%, Integrin act MD 4% and Giardia killer -16.
Screening COc1ccccc1NC(=S)NNC(=O)c1c(Cl)c(C)nn1C returned Gal4-VP16 FLuc inconclusive, RORgamma inh 1.6µM*, ERG-DNA inh -3%, Integrin act MD 4% and Giardia killer 13.
`O=[N+]([O-])c1ccc(CSc2ncnc3ccccc23)cc1` gave Gal4-VP16 FLuc 23%, RORgamma inh 7.9µM*, ERG-DNA inh 9%, Integrin act MD -13% and Giardia killer 1.
CCOc1ccc(CCNC(=O)c2ccc(CS(=O)(=O)Cc3ccccc3Cl)o2)cc1OCC was read as ERG-DNA inh 9%.
CNC(=O)NC(=S)NC(=O)c1ccccc1Cl was read as Gal4-VP16 FLuc 18%, RORgamma inh inconclusive, ERG-DNA inh 7%, Integrin act MD -16% and Giardia killer 11.
C=C(C)C1CC[C@]2(CO)CC[C@@]3(C)[C@H](CCC4[C@@]5(C)CCC(O)C(C)(C)C5CC[C@@]43C)C12 (stereo partly drawn) was read as Gal4-VP16 FLuc -9% and RORgamma inh -27%.
Screening Cc1ccc(/C=N/n2c(-c3ccc(Cl)cc3)n[nH]c2=S)o1 returned Gal4-VP16 FLuc -30%, RORgamma inh 6.3µM*, ERG-DNA inh -11%, Integrin act MD -4% and Giardia killer 7.
Screening O=S(=O)(Oc1ccccc1N1CCCCC1)c1ccccc1 returned Gal4-VP16 FLuc -2%, RORgamma inh 11%, ERG-DNA inh -4%, Integrin act MD inconclusive and Giardia killer 37.
O=C(/C(=N/N=C/c1ccc(O)c(O)c1O)c1ccccc1)c1ccccc1 was read as Gal4-VP16 FLuc 10µM*, RORgamma inh inconclusive, ERG-DNA inh 12%, Integrin act MD -17% and Giardia killer -2.
